Some test systems named below: 786-0 renal; MALME-3M melanoma; UACC-257 melanoma; SK-MEL-2 melanoma; EKVX NSCLC; SN12C renal; TK-10 renal; ACHN renal; CAKI-1 renal; A498 renal; RPMI-8226 leukemia; OVCAR-8 ovarian; OVCAR-4 ovarian; SK-OV-3 ovarian; IGROV1 ovarian; OVCAR-3 ovarian; BT-549 breast; MDA-MB-435 melanoma; HCT-116 colon; HCC-2998 colon.
Common to all, as to test: NCI-60 one-dose screen, 48 h (100 = growth as untreated, 0 = no growth, -100 = all killed)
Holding throughout (details): 10 µM

The panel holds about 83,000 compounds, 20% with a hit somewhere; the sample as a whole holds those more often.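 Interpretation: 100, growth as untreated; towards 0, rising growth inhibition; 0, no net growth; 0 to -100, cell death. Compounds scoring below 10 were considered active.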 A number with no mark means an inactive call. Calls of active or inactive are those of the source.

With `CC[C@]12C=CCN3CC[C@@]4(c5ccc(OC)cc5N(C)[C@H]4[C@@](O)(C(=O)OC)[C@@H]1OC(=O)CCCC[P+](C1CCCCC1)(C1CCCCC1)C1CCCCC1)[C@@H]32`, the growth in the assay with 786-0 renal was -36% (active); in the assay on MALME-3M melanoma, -95.9% (active); with UACC-257 melanoma it was -82.1% (active); with SK-MEL-2 melanoma, -88% (active); in the assay with EKVX NSCLC, 13.2%; in the assay with SN12C renal, -57.9% (active). Further, the growth with TK-10 renal is -64.1% (active); with ACHN renal, 18.7%; with CAKI-1 renal, -24.1% (active); in the assay with A498 renal, -0.0449% (active); in the assay on RPMI-8226 leukemia it was -45% (active); in the assay with OVCAR-8 ovarian it was -6.33% (active). Also, the growth is 12.4% in the assay with OVCAR-4 ovarian; -22.3% (active) with SK-OV-3 ovarian; -84.7% (active) in the assay on IGROV1 ovarian; -60.3% (active) in the assay on OVCAR-3 ovarian; -97.4% (active) in the assay on BT-549 breast; -90.5% (active) in the assay with MDA-MB-435 melanoma. Moreover, the growth in the assay with HCT-116 colon is 4.69% (active); with HCC-2998 colon, -87.8% (active).
Turning to `CC[C@]12C=CCN3CC[C@@]4(c5ccc(OC)cc5N(C)[C@H]4[C@@](O)(C(=O)OC)[C@@H]1OC(=O)CCCC[P+](c1ccc(C)cc1)(c1ccc(C)cc1)c1ccc(C)cc1)[C@@H]32`, the growth in the assay with 786-0 renal was -91% (active); in the assay on MALME-3M melanoma, -96% (active); in the assay with UACC-257 melanoma, -95% (active); in the assay with SK-MEL-2 melanoma, -87.3% (active); in the assay with EKVX NSCLC, -93.8% (active); in the assay on SN12C renal, -88.5% (active). The growth in the assay on TK-10 renal is -91.3% (active); with ACHN renal it was -99.3% (active); with CAKI-1 renal, -95.2% (active); in the assay on A498 renal, -90.9% (active); in the assay with RPMI-8226 leukemia it was -46% (active); in the assay with OVCAR-8 ovarian it was -86.6% (active). In addition, the growth in the assay with OVCAR-4 ovarian is -68.9% (active); in the assay with SK-OV-3 ovarian, -82.3% (active); in the assay with IGROV1 ovarian it was -91.8% (active); with OVCAR-3 ovarian, -77.1% (active); in the assay on BT-549 breast, -97% (active); in the assay with MDA-MB-435 melanoma, -86.8% (active). The growth in the assay on HCT-116 colon was -93.5% (active); in the assay on HCC-2998 colon it was -85.8% (active).
On to `CC12OOC(C)(OO1)C2CCC(=O)NCCNc1ccnc2cc(Cl)ccc12` (stereo not given), for which the growth in the assay on 786-0 renal was 107%; in the assay on MALME-3M melanoma, 89.7%; in the assay with UACC-257 melanoma, 112%; in the assay with SK-MEL-2 melanoma, 105%; with EKVX NSCLC it was 88.6%; with SN12C renal, 99.4%. In addition, the growth in the assay on TK-10 renal is 121%; in the assay on ACHN renal it was 97%; in the assay on CAKI-1 renal it was 78.2%; with A498 renal, 106%; with RPMI-8226 leukemia it was 78.8%; in the assay with OVCAR-8 ovarian it was 97.6%. The growth is 96.8% with OVCAR-4 ovarian; 91.2% in the assay with SK-OV-3 ovarian; 89.2% in the assay on IGROV1 ovarian; 97.3% in the assay with OVCAR-3 ovarian; 106% in the assay on BT-549 breast; 97.7% with MDA-MB-435 melanoma. Besides, the growth in the assay on HCT-116 colon was 100%; in the assay on HCC-2998 colon it was 99.7%.
For the compound `CC1=C(CCC=O)C2=C(C)C3(CC3)[C@@](C)(O)C(=O)C2=C1`, the growth is -48.9% (active) in the assay on 786-0 renal; -96% (active) with MALME-3M melanoma; -92.1% (active) in the assay with UACC-257 melanoma; -70.6% (active) in the assay on SK-MEL-2 melanoma; -81.6% (active) with EKVX NSCLC; -82.3% (active) in the assay with SN12C renal. In addition, the growth with TK-10 renal was -91.6% (active); in the assay on ACHN renal, -100% (active); with CAKI-1 renal it was -100% (active); in the assay with A498 renal, -56.8% (active); with RPMI-8226 leukemia it was 1.91% (active); in the assay on OVCAR-8 ovarian, -73.4% (active). In addition, the growth is -97.4% (active) in the assay on OVCAR-4 ovarian; -62% (active) in the assay on SK-OV-3 ovarian; -79.5% (active) in the assay on IGROV1 ovarian; -77.6% (active) with OVCAR-3 ovarian; -23% (active) with BT-549 breast; -88.8% (active) with MDA-MB-435 melanoma. Besides, the growth with HCT-116 colon was -63.9% (active); in the assay with HCC-2998 colon, -91.6% (active).
As to `C[C@H]1[C@H](OC(=O)CCC(=O)N(CCCc2cn(-c3ccc(C#N)cc3)nn2)CCNc2ccnc3cc(Cl)ccc23)O[C@@H]2OC3(C)CC[C@H]4[C@H](C)CC[C@@H]1[C@@]24OO3`, the growth was 50.7% in the assay on 786-0 renal; 13.3% in the assay on MALME-3M melanoma; 58.3% with UACC-257 melanoma; 31.4% with SK-MEL-2 melanoma; 53% in the assay with EKVX NSCLC; 58.9% in the assay on SN12C renal. The growth in the assay with TK-10 renal was 54.2%; in the assay with ACHN renal, 44.5%; in the assay on CAKI-1 renal, 40.8%; in the assay on A498 renal it was 110%; with RPMI-8226 leukemia, 27%; in the assay on OVCAR-8 ovarian it was 22.3%. For the same compound, the growth in the assay with OVCAR-4 ovarian was 41.9%; with SK-OV-3 ovarian, 84.4%; with IGROV1 ovarian, 44.5%; in the assay with OVCAR-3 ovarian it was 45.2%; with BT-549 breast, 24.2%; in the assay with MDA-MB-435 melanoma, 28.8%. In addition, the results for the growth in the assay on HCT-116 colon and in the assay with HCC-2998 colon were 21.9% and 70.3%, respectively.
Regarding `O=C(/C=C/c1ccc(Cl)cc1)c1nc2ccccc2n1Cc1ccc(Br)cc1`, the growth is 38.9% with 786-0 renal; 71.5% in the assay with MALME-3M melanoma; 71% in the assay with UACC-257 melanoma; 83.3% with SK-MEL-2 melanoma; 39.9% with EKVX NSCLC; 52.9% in the assay with SN12C renal. The growth with TK-10 renal is 93.7%; in the assay with ACHN renal, 51.1%; with CAKI-1 renal it was 57.4%; in the assay with A498 renal it was 115%; in the assay with RPMI-8226 leukemia, -13.4% (active); in the assay with OVCAR-8 ovarian it was 66%. Also, the growth in the assay on OVCAR-4 ovarian is 68.5%; in the assay on SK-OV-3 ovarian, 94.7%; in the assay on IGROV1 ovarian, 52.4%; in the assay with OVCAR-3 ovarian it was 38.2%; with BT-549 breast it was 37.2%; with MDA-MB-435 melanoma it was 54.2%. For the same compound, the figures for the growth in the assay on HCT-116 colon and in the assay with HCC-2998 colon were 33.1% and 65.3%, respectively.
As for `CCOC(=O)C1=C(Nc2ccccc2)C(=O)OC12C(=O)Nc1ccccc12` (stereo not given), the growth in the assay with 786-0 renal was 108%; in the assay on MALME-3M melanoma it was 102%; with UACC-257 melanoma it was 101%; with SK-MEL-2 melanoma it was 99.9%; in the assay with EKVX NSCLC it was 95.2%; in the assay with SN12C renal it was 110%. Moreover, the growth in the assay on TK-10 renal is 137%; in the assay with ACHN renal, 107%; in the assay on CAKI-1 renal it was 82.6%; with A498 renal it was 120%; in the assay on RPMI-8226 leukemia, 104%; in the assay with OVCAR-8 ovarian, 105%. In addition, the growth was 107% in the assay with OVCAR-4 ovarian; 104% in the assay with SK-OV-3 ovarian; 102% with IGROV1 ovarian; 104% with OVCAR-3 ovarian; 103% with BT-549 breast; 108% in the assay on MDA-MB-435 melanoma. Besides, the growth is 109% with HCT-116 colon and 115% in the assay on HCC-2998 colon.

(Values after PubChem BioAssay (NCI).)
